# SARS PLpro yeast: blocks SARS-CoV papain-like protease in a yeast assay; Potency, µM (series often up to 32.9 µM), inactives show at the highest dose activity, positive = growth rescue, usual class: activators; actives 0.19% (n = 330,000); S. cerevisiae expressing SARS-CoV PLpro, growth rescue; calls by dose curve; further: potency means the concentration at half of the fitted maximal effect; 0% is about no effect; nearly all actives have a fitted effect of over 55% in size
# Pf growth 96h: P. falciparum growth inhibition at 96 hours; P. falciparum luciferase reporter growth, 96 h; Potency, µM (doses to about 28.7 µM), for inactives: at the top dose activity change, negative = inhibition, most hits filed as inhibitors; actives 6.9% (n = 320,000); further: potency means the concentration at half of the fitted maximal effect; on the % scale 0 is the no-effect control and ±100 the full control effect
#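 Infected RBCs, 2% Hct / 0.05% parasitemia final; luciferase-reporter P. falciparum; cpd 96 h, 37 C, 5% CO2; luciferase detection reagent; luminescence.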
# Pf growth 48h: P. falciparum growth inhibition at 48 hours (one generation); Potency, µM (top dose mostly 28.7 µM), for inactives: at the highest dose activity change, negative = inhibition, actives largely listed as inhibitors; AID 504832; P. falciparum luciferase growth in erythrocytes, 48 h; actives 5.9% (n = 310,000); further: potency means the concentration at half of the fitted maximal effect; on the % scale 0 is the no-effect control and ±100 the full control effect
#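 Read-out is firefly luciferase luminescence from an integrated reporter in P. falciparum, so falling signal marks reduced parasite growth. Infected erythrocytes were at 2% hematocrit and 0.1% parasitemia (final) in Albumax-supplemented RPMI 1640.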
# CHX counter: counter-screen for Shiga toxin inhibitors: cycloheximide protein synthesis inhibition; cell reporter, cycloheximide protein synthesis inhibition counterscreen; max response, %; actives 12% (n = 300,000); in the data active means max response mostly above about 13%, no sharp cut-off; inactive means mostly below about 14%; further: read at 38.3 µM for the half of the compounds with a filed dose; 0% is about no effect
# Shiga inhibitor: Shiga toxin inhibition; Vero cells, Shiga toxin protein synthesis inhibition reporter; inhibition, % at 38.7 µM; actives 9.2% (n = 290,000); AID 2315; in the data active means inhibition mostly above about 28%, no sharp cut-off; inactive means mostly below about 43%; further: 0% is about no effect
# NS1 inh: blocks influenza NS1 protein function. Potency, µM (series often up to 46.1 µM), for inactives: at the highest dose activity, positive = more growth. actives 0.4% (n = 270,000). AID 2326; calls by dose curve; further: potency means the concentration at half of the fitted maximal effect; actives are rising curves; nearly all actives have a fitted effect of over 50% in size
#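 Growth recovery, yeast-based: influenza A NS1 expressed in S. cerevisiae causes slow growth, and suppressors are detected by OD600. The parent strain without NS1 is used as positive control.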
# The depositor's hits bear a star; i = inactive; u = inconclusive; x = not tested or not shown. Sampled rows, rich in hits. Any-hit rate of the full collection: about 21%. Unless noted, the call rests on the fitted dose curve; in most records, active means well fitted inhibition curve with a large enough effect; inconclusive means small, poorly fitted or top-dose-only effect, or another doubt; inactive means no such curve, though single readings can be large or run the other way.
SMILES,SARS PLpro yeast,Pf growth 96h,Pf growth 48h,CHX counter,Shiga inhibitor,NS1 inh
CCN(CC)Cc1c(O)ccc2c(=O)c(-c3ccc(Cl)cc3)coc12,1%,0%,u,10,10,-8%
CCOc1cc(S(=O)(=O)NC2CCCCCC2)ccc1F,-23%,x,8%,23,41*,-122%
CCCSc1nnc(CSc2nc(C)cc(C)n2)n1C,4%,10µM*,-12%,5,-7,x
O=C(Nc1ccc(NC(=O)c2cccc([N+](=O)[O-])c2)cc1)c1cccc([N+](=O)[O-])c1,9%,-24%,u,30*,x,-33%
Cc1ccc(/C=N/N2CCOCC2)s1,1%,92%,i,46*,68*,0%
CSc1c(CC(=O)NCCCO)n(Cc2ccccc2)c2ccccc12,-4%,9.3µM*,-14%,-1,-2,-6%
O=C(Cn1nc(-c2cccc(Cl)c2)ccc1=O)NCC1COCCO1 (stereo unspecified),-2%,61%,-2%,x,x,x
CCCCn1c(NCc2ccc3c(c2)OCO3)nc2ccccc21,10%,u,u,12*,29,-20%
Cn1cccc1-c1cc(C(=O)N2CCc3c([nH]c4ccccc34)C2c2ccccn2)[nH]n1 (stereo unspecified),0%,0%,u,-2,-20,22%
CC(/C=C/c1ccccc1)=N/NC(=O)CNC(=O)c1ccccc1F,1%,43%,-10%,22,16,x
CC(C)c1ccc2nc(NC(=O)C3CC3)sc2c1,-31%,264%,109%,52*,70*,-100%
N#Cc1cnn2c(C(F)(F)F)cc(-c3ccccc3)nc12,-3%,236%,10µM*,-3,-24,-18%
CC1CCCC(C)N1C(=O)CSc1nnc(COc2ccccc2)n1-c1ccccc1 (stereo unspecified),-5%,15µM*,x,-2,-10,-2%
Cc1ccsc1CN(C)C(=O)C(NC(=O)c1cccc(S(=O)(=O)N2CCOCC2)c1)C(C)C (stereo unspecified),-6%,u,13µM*,x,x,x
CCCC(=O)Nc1c(-c2cccc(OC)c2)c(=O)c2ccccc2n1C,5%,-12%,-3%,3,-4,-5%
O=C1N=c2ccccc2=C1c1sc(=S)n(CC2CCCO2)c1O (stereo unspecified),3%,8%,x,-5,-14,1%
COCC(=O)OCC(=O)Nc1cc(C)c(C)cc1[N+](=O)[O-],-17%,-16%,32%,16*,24,-18%
COc1cc(C#Cc2c(-c3cncn3C)n(C)c3ccc(-c4ccc(OC)c(OC)c4)cc23)cc(OC)c1,3%,5.2µM*,1.3µM*,x,x,x
Nc1nc(COc2ccc3ccccc3c2)cs1,x,x,14%,60*,116*,-213%
COc1nc(-c2ccccc2)cc(-c2ccc(OC)c(OC)c2)n1,-18%,28%,-17%,21,56*,-5%
C=CCn1c(O)c(C(CC)=Nc2cccc(C(=O)O)c2)c(=O)[nH]c1=O,1%,7%,39%,76*,76*,-3%
Cc1ccc(OCC(=O)N/N=C/c2cccnc2)cc1,-3%,-26%,-6%,5,-3,-3%
COc1cc(C(=O)NNC(=O)c2cc(C)[nH]n2)cc(OC)c1OC,1%,20%,16%,0,1,3%
CCn1c(CNC(=O)COc2ccc(C(C)C)cc2)nnc1SCC(=O)Nc1ccc(F)cc1,5%,8.3µM*,x,-2,2,-2%
CC(NC(=O)c1cnccn1)c1ccc(S(N)(=O)=O)cc1 (stereo unspecified),1%,-34%,-2%,1,-9,0%
SMILES,SARS PLpro yeast,Pf growth 96h,Pf growth 48h,CHX counter,Shiga inhibitor,NS1 inh
COc1ccc(NC(=O)CN(C)C(=O)c2cc(S(=O)(=O)N(C)C)ccc2N2CCCC2)cc1,x,9%,-8%,x,x,x
COc1ccc(NC(=O)C(C)NS(=O)(=O)c2ccccc2)cc1Cl (stereo unspecified),-3%,x,-5%,1,-5,-2%
CCN(Cc1cnn(C)c1)C(=O)c1cc(COc2cc(C)c(Cl)c(C)c2)on1,-5%,-25%,-4%,24*,22,12%
CC1(c2ccccc2)NC(=O)N(CC(=O)NCC2CCCO2)C1=O (stereo unspecified),3%,1%,-6%,x,x,x
CC(=O)Oc1ccc2c(=O)c(-c3ccccc3)coc2c1,-5%,189%,264%,38*,80*,x
O=c1/c(=C\c2cccn2-c2ccccc2)sc2nc3ccccc3n12,7%,15%,17%,21,28*,2%
Cc1cccc(NC(NC(=O)c2cccnc2)C(Cl)(Cl)Cl)c1 (stereo unspecified),2%,13µM*,u,-9,-5,23%
CN(C)S(=O)(=O)c1cccc(C(=O)Nc2ccc3c(c2)CCC3)c1,-1%,395%,273%,43*,106*,4%
C=C1C2(C(=O)Nc3nccs3)CCC(C2)C1(C)C (stereo unspecified),u,x,1.2µM*,10,-7,-3%
COc1ccccc1CNC(=O)CS(=O)(=O)Cc1ccccc1,6%,2.6µM*,9%,-3,-29,3%
Cc1nc2c3ccccc3nc(NNC(=O)CCC(=O)NC3CCCC3)n2n1,3%,359%,5%,-5,-7,x
COc1cccc(C(=O)NC(=S)Nc2ccccc2N2CCCC2)c1,7%,u,u,17*,40,1%
O=C(COC(=O)c1ccccc1Br)NCCN1C(=O)CSC1=O,-6%,53%,81%,20*,109*,x
Cc1ccc(/C=N/N2CCN(Cc3cccc4ccccc34)CC2)s1,7%,1%,17%,-4,-2,13%
CCOc1cccc(-c2nn3c(-c4cc(C)[nH]n4)nnc3s2)c1,-6%,1.7µM*,u,10,15,-2%
COc1ccc(CNC(=O)c2c(C)oc3c2C(=O)c2ccccc2C3=O)cc1,-27%,3.3µM*,u,-1,-10,-16%
Nc1ccc(Nc2ccccc2N)cc1,-7%,-24%,u,7,14,14%
Cc1cccc(C2=NN(c3ccc(Br)cc3)[C@@H](C(=O)N3CCOC3=O)[C@@H]2c2ccc(F)cc2)c1,4%,u,u,-1,3,u
COc1ccccc1N1CCN(c2nc3ccccc3nc2C(C#N)C(=O)OC(C)C)CC1 (stereo unspecified),-1%,2.1µM*,1.9µM*,-1,-2,-45%
COc1cccc2cc(C(=O)Oc3ccccc3)c(=O)oc12,-7%,13µM*,6%,-2,-14,-8%
CCc1ccc(N/C(SCc2cccc(F)c2)=C(/C#N)C(=O)NCc2ccco2)cc1,-8%,51%,u,21*,29,u
c1ccc(-c2ccncc2)cc1,-1%,x,x,x,x,x
CCCCn1c(CN2CCN(c3ccccc3)CC2)nc2c1c(=O)n(C)c(=O)n2C,-1%,u,u,4,10,-28%
CCCNC(=O)CSc1nccn1Cc1ccco1,0%,23%,3%,7,-9,5%

# Assay outcomes from PubChem.
